# According to PubChem BioAssay:
# Values joined by “and” are separate entries in the source; they are usually repeats but may differ in a detail not shown here. Equal values may be shown once. Results filed as inconclusive are left out. For part of these data: Measured potencies and affinities stand elsewhere. Active and inactive are the calls of the source. Unless noted, how the calls were made is not given here.
# Experiments:
# [1] = target: 6-phosphogluconate dehydrogenase, decarboxylating (Homo sapiens) (UniProt P52209); assay: inhibition of human phosphogluconate dehydrogenase – biochemical, recombinant enzyme, NADPH absorbance, primary screen (AID 1159550;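 active means at least 20% inhibition of 6-phosphogluconate dehydrogenase activity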); conditions: recombinant 6PGD, NADPH absorbance 341 nm; at 10 µM; stronger effect = higher value
# 6-phosphogluconate dehydrogenase, decarboxylating (Homo sapiens), sequence (P52209 whole entry, looked up): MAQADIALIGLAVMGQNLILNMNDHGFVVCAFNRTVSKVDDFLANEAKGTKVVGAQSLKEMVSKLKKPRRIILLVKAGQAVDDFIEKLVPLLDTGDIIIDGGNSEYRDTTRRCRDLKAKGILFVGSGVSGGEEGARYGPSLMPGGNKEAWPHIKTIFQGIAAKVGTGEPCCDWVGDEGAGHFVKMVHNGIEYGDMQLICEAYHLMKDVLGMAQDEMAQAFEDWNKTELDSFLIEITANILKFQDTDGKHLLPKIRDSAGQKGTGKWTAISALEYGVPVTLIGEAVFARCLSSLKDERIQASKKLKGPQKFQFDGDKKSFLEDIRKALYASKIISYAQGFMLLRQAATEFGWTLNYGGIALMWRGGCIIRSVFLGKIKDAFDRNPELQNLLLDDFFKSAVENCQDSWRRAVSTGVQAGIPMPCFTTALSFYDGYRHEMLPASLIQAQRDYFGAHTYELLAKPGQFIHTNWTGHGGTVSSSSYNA
# [2] = EMT-state selective cytotoxicity in co-culture – imaging, PC-3E GFP, TEM4-18 mCherry, primary screen (AID 1345086;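 active means compounds killing one labelled cell type while sparing the other, by normalised counts and ratio limits, not self-fluorescent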;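 on all read-outs here: cells exposed to compound for 72 h before imaging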;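 on red/green cell ratio (normalised): normalised mesenchymal count divided by normalised epithelial count so high means epithelial killing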); conditions: PC-3E GFP / TEM4-18 mCherry co-culture, imaging cell counts, at 1 µM; for red/green cell ratio (normalised): actives lie on both sides
# [3] = system: Aerobactin synthetase IucA (Klebsiella pneumoniae hvKP1); assay: IucA enzyme inhibition, primary screen, biochemical, Spectrum library (AID 1346200); conditions: malachite green pyrophosphate, A620, at 8 µM, stronger effect = lower value;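 further: 100% = wells without compound and 0% = wells lacking enzyme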
# [4] = target: Mitogen-activated protein kinase 7 (Homo sapiens) (UniProt Q13164); assay: Gal4-ERK5 driven luciferase induction – cell-based, HTS, primary screen (AID 1508626;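 active means luciferase signal above three times the same-plate solvent-only control wells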;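 further: luciferase driven by Gal4-ERK5 fusion binding five Gal4 sites before minimal TATA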); conditions: HeLa Gal4-ERK5 transactivation, 18 h, at 5 µM, stronger effect = higher value
# Mitogen-activated protein kinase 7 (Homo sapiens), sequence (Q13164 whole entry, looked up, the tested form may be a part): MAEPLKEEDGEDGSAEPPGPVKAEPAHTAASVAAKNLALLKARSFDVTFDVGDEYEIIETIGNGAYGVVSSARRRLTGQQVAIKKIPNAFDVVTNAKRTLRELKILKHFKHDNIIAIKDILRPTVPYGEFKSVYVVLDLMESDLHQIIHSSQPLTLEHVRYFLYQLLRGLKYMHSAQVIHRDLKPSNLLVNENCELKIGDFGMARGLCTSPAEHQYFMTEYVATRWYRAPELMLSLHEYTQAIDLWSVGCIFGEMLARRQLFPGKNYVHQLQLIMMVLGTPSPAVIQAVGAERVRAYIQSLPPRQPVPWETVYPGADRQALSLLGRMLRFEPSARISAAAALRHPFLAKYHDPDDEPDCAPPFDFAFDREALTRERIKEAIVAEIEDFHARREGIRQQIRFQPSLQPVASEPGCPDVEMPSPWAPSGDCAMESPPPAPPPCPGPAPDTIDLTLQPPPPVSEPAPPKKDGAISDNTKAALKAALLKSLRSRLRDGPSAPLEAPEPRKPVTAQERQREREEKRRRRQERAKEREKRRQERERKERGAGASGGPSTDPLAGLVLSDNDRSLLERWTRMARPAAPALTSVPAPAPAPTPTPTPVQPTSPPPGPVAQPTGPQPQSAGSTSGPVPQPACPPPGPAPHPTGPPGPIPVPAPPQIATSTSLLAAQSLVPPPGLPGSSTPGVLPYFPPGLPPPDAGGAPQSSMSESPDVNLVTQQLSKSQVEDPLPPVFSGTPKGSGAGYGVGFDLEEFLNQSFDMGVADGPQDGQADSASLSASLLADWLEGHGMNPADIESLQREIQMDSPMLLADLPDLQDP
# [5] = target: ATP-dependent translocase ABCB1 (Homo sapiens) (UniProt P08183); assay: P-glycoprotein substrate transport blockade – cell-based (AID 377; in the data active means fluorescence slope change above about 50%); conditions: MDR1-expressing cells, fluorescent substrate accumulation slope; stronger effect = higher value; concentration not given here
# ATP-dependent translocase ABCB1 (Homo sapiens), sequence (P08183 whole entry, looked up): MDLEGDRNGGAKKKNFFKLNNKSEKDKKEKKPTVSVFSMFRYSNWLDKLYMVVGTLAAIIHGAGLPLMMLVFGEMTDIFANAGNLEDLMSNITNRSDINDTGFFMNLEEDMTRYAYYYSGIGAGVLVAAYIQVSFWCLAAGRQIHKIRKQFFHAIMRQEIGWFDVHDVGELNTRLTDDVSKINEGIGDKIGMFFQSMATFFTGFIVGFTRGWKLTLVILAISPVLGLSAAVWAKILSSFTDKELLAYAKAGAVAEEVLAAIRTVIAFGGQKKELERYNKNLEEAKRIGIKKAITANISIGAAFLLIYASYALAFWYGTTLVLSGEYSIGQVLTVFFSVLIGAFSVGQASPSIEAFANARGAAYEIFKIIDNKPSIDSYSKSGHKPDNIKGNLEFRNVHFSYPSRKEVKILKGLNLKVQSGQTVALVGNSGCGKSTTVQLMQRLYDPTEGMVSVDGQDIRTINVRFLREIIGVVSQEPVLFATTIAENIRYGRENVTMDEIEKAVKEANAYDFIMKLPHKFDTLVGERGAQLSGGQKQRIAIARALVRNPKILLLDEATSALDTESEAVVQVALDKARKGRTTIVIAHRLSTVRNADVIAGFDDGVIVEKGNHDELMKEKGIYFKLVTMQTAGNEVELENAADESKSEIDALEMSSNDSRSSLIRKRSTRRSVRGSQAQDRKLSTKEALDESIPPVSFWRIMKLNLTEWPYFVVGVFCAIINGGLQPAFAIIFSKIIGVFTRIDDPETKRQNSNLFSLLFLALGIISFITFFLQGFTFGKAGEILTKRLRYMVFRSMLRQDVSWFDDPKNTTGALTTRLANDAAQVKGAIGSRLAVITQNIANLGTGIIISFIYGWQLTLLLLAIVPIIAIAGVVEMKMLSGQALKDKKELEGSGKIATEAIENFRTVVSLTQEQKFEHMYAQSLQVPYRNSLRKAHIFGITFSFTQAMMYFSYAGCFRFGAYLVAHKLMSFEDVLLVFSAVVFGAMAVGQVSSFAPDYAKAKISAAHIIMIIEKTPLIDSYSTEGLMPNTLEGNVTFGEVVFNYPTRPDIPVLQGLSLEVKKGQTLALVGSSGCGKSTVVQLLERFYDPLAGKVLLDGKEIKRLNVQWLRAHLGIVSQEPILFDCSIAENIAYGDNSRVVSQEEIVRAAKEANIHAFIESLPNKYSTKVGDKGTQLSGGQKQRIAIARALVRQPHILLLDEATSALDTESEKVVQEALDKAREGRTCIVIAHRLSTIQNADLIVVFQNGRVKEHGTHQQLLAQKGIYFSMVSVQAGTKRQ
# [6] = blockers of polyQ-driven CASP3 activation – cell-based (AID 1583); conditions: polyglutamine-induced caspase-3 activation, cell assay; stronger effect = higher value;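 tested at 10 µM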
# [7] = yeast 75Q aggregation reduction – 75Q-TubU reporter (AID 1593); conditions: Yeast 75Q polyglutamine aggregation reporter
# [8] = restoration of touch response, mutant HTT neurons – whole organism, C. elegans mechanosensory neurons, N-terminal huntingtin (AID 1599); conditions: C. elegans polyQ-huntingtin mechanosensory neurons, stronger effect = higher value
# [9] = blockers of cytochrome c efflux from mitochondria – biochemical, purified mitochondria (AID 1603); conditions: stronger effect = lower value;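 further: mouse liver mitochondria challenged with calcium chloride; signal normalized to the plate average as 100%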
# [10] = polyglutamine aggregate formation blockers (AID 1604); conditions: polyglutamine-induced protein aggregation inhibition assay; stronger effect = higher value; tested at 2.5 µM
# [11] = glutamate transport activators, MN-1 cells, MN-1 cell line (AID 1612); conditions: MN-1 motor neuron cells, stronger effect = higher value;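 further: tested at 1 µM final; 0% = mean of DMSO vehicle wells on each plate; positive means more glutamate uptake than control and negative means less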
# [12] = GFP-Q80 aggregate reduction, neuronal-like cells, cell-based, NGF-treated PC12, GFPQ80 (AID 1614); conditions: PC12 NGF-treated GFP-polyQ80 inclusion reduction;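 further: lower means fewer inclusions and 0 means no inclusions at all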
# [13] = 75Q-TubH aggregate inhibition, S. cerevisiae, yeast (AID 1616); conditions: S. cerevisiae 75Q-TubH polyglutamine aggregation suppression; stronger effect = higher value
# [14] = compounds altering viability of human ES cells (AID 493140); conditions: human embryonic stem cell survival screen; stronger effect = higher value;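 further: cells exposed to compounds for four days before counting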
# [15] = system: Aerobactin synthetase IucA (Klebsiella pneumoniae, hypervirulent); assay: biochemical IucA inhibition screen of LOPAC library by absorbance (AID 1346212); conditions: IucA enzyme assay, absorbance (OD) readout; stronger effect = lower value;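 tested at 8 µM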;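 further: 100% = no compound wells and 0% = no enzyme wells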
# [16] = MELAS cybrid and Rieske KO viability enhancers – cell-based, MELAS cybrids, Rieske KO mouse fibroblasts, CellTiter-Glo, primary screen (AID 1508586;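 active means mean z-score across replicates of 1.96 or higher in either the MELAS or the Rieske mutant cell line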;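 further: z relative to plate mean and SD of compound and empty wells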); conditions: low glucose
# [17] = target: NAD(+) hydrolase SARM1 (Homo sapiens) (UniProt Q6SZW1); assay: blocking NAD cleavage by SARM1 SAM-TIR – cell lysate, NAD-Glo luminescence (AID 1508614;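 active means compound whose remaining NAD level is above about 45 nM, limit read from the data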); conditions: SAM-TIR HEK293T lysate NADase, at 1 µM, stronger effect = higher value
# NAD(+) hydrolase SARM1 (Homo sapiens), sequence (Q6SZW1 whole entry, looked up): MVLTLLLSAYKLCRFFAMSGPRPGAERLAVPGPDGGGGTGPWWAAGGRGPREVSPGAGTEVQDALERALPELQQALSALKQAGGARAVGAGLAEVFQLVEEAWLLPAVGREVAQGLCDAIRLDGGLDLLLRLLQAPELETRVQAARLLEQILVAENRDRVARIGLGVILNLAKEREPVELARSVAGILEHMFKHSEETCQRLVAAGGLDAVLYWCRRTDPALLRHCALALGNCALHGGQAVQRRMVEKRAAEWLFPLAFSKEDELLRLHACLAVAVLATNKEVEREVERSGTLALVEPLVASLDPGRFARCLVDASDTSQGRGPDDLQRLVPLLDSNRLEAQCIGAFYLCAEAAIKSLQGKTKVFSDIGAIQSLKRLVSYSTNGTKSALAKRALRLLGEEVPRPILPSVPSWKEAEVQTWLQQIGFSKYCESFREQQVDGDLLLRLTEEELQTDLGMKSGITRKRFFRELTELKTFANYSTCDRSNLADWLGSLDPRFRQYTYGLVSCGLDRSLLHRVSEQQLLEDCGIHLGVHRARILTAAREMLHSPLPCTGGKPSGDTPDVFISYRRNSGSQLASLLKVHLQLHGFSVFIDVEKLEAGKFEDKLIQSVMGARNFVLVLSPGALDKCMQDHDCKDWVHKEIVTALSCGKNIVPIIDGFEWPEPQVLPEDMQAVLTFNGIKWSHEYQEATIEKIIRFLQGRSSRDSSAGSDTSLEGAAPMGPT
# [18] = galactose survival enhancers in mitochondrial complex I cybrids – cell-based, galactose medium, ATP luminescence, primary screen (AID 1645843;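 active means z-score of at least 1.8 in each of two replicates, scored against plate mean and spread of sample wells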;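 further: positive z means more ATP and so rescue of galactose-driven cybrid death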); conditions: complex I mutant cybrid cells, 72 h, stronger effect = higher value
# [19] = P. berghei load reduction in hepatocytes – cell-based, HepG2, luciferase luminescence, HepG2 viability, primary screen (AID 624349; in the data active means parasite load remaining mostly below about 12%, no sharp cut-off; inactive means mostly above about 10%;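 further: 100% = mean of DMSO negative control wells on the same plate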); conditions: P. berghei liver stage in HepG2, luciferase luminescence, concentration not given here; parasite load remaining: stronger effect = lower value; viability: measured here: HepG2 viability without parasites
# [20] = viability loss with induced miR-34 in A549 – imaging, A549 dox-inducible miR-34, nuclei and caspase counts, primary screen (AID 1347080;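 active means compounds whose cell count with miR-34 switched on is under 0.7 times the count with it off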); conditions: A549 miR-34 inducible, Hoechst nuclei count, 48 h
# [21] = counts scaled to control wells, 1 = unselective
# [22] = measured here: epithelial PC-3E GFP cell survival
# [23] = measured here: mesenchymal TEM4-18 mCherry cell survival
# [24] = MELAS cybrid survival, CellTiter-Glo 48 h, stronger effect = higher value
# [25] = Rieske KO mouse fibroblast survival, CellTiter-Glo 72 h
# [26] = measured here: relative caspase fold change +Dox/-Dox
# [27] = measured here: total cells with miR-34 induction, stronger effect = lower value
# [28] = measured here: total cells without miR-34 induction
smiles,measurement,setting,value
CN[C@@H]1[C@@H](O)C(OC2[C@@H](N)C[C@@H](N)[C@H](O[C@H]3O[C@H](C(C)O)[C@@H](O)[C@H](O)[C@H]3N)[C@H]2O)OC[C@]1(C)O (some centres not stated),inhibition,[1],15.2% (inactive)
same,red/green cell ratio (normalised),[2]; [21],1.08 (inactive)
same,normalised cell number,[2]; [22],0.91
same,normalised cell number,[2]; [23],0.99
same,activity remaining,[3],111% (inactive)
N[C@H](CO)Cc1ccccc1,inhibition,[1],1.18% (inactive)
same,red/green cell ratio (normalised),[2],1 (inactive)
same,normalised cell number,[2]; [22],1.16
same,normalised cell number,[2]; [23],1.17
same,activity remaining,[3],102% (inactive)
O=c1cccc2n1CC1CC2CN2CCCC[C@@H]12 (some centres not stated),inhibition,[1],1.69% (inactive)
same,red/green cell ratio (normalised),[2]; [21],1.02 (inactive)
same,normalised cell number,[2]; [22],0.92
same,normalised cell number,[2]; [23],0.94
same,activity remaining,[3],116% (inactive)
same,luciferase signal,[4],56 AU (inactive)
O=C(O)CCCOc1ccc(Cl)cc1Cl,inhibition,[1],-17.1% (inactive)
same,red/green cell ratio (normalised),[2]; [21],0.77 (inactive)
same,normalised cell number,[2]; [22],1.36
same,normalised cell number,[2]; [23],1.05
same,activity remaining,[3],103% (inactive)
CC[C@@H]1C(=O)OC[C@@H]1Cc1cncn1C,fluorescence slope change,[5],105% (active)
same,inhibition,[6],5.24%
same,score,[7],1.3
same,rescue above control,[8],1.26
same,cytochrome c release ratio,[9],1.64
same,inhibition of aggregation,[10],35.3%
same,glutamate uptake change,[11],4.33%
same,inclusion score,[12],2
same,aggregation suppression score,[13],1.4
same,survival,[14],5.75 (inactive)
same,inhibition,[1],-6.49% (inactive)
same,red/green cell ratio (normalised),[2]; [21],1.18 (inactive)
same,normalised cell number,[2]; [22],0.97
same,normalised cell number,[2]; [23],1.14
same,activity remaining,[3],115% (inactive)
same,remaining activity,[15],112% (inactive) and 106% (inactive)
same,z-score,[16]; [24],0.213 (inactive)
same,z-score,[16]; [25],-0.117
same,remaining NAD,[17],10 nM (inactive)
same,luciferase signal,[4],44 AU (inactive)
same,z-score,[18],0.47 (inactive) and 0.265 (inactive) and 0.26 (inactive)
C[C@@H](N)[C@@H](O)c1ccccc1,parasite load remaining,[19],28.8% (inactive)
same,viability,[19],110%
same,inhibition,[1],-16.8% (inactive) and 9.51% (inactive)
same,red/green cell ratio (normalised),[2],0.97 (inactive)
same,normalised cell number,[2]; [22],1.13
same,normalised cell number,[2]; [23],1.1
same,activity remaining,[3],122% (inactive)
same,fold change,[20]; stronger effect = lower value,0.851 (inactive)
same,fold change,[20]; [26],1.36
same,cell count,[20]; [27],8010
same,cell count,[20]; [28],9410
same,z-score,[16]; [24],-0.426 (inactive)
same,z-score,[16]; [25],-0.509
COc1ccc2c(c1)[nH]c1c(C)nccc12,fluorescence slope change,[5],59.3% (active)
same,survival,[14],4.58 (inactive)
same,viability,[19],76.6% and 67.9% and 85.5%
same,inhibition,[1],-2.64% (inactive)
same,red/green cell ratio (normalised),[2],0.67 (inactive)
same,normalised cell number,[2]; [22],0.9
same,normalised cell number,[2]; [23],0.6
same,activity remaining,[3],104% (inactive)
same,fold change,[20]; stronger effect = lower value,0.845 (inactive) and 0.909 (inactive) and 0.923 (inactive)
same,fold change,[20]; [26],1.49 and 0.507 and 1.16
same,cell count,[20]; [27],4630 and 5110 and 4130
same,cell count,[20]; [28],5480 and 5630 and 4470
same,z-score,[16]; [24],0.384 (inactive)
same,z-score,[16]; [25],1.34
same,luciferase signal,[4],124 AU (inactive)
same,z-score,[18],-0.45 (inactive)
CCOP(=S)(OCC)Oc1nc(Cl)c(Cl)cc1Cl,inhibition,[1],-10.3% (inactive)
same,red/green cell ratio (normalised),[2],0.91 (inactive)
same,normalised cell number,[2]; [22],0.9
same,normalised cell number,[2]; [23],0.82
same,activity remaining,[3],79.3% (inactive)
same,fold change,[20]; stronger effect = lower value,0.887 (inactive)
same,fold change,[20]; [26],1.26
same,cell count,[20]; [27],8030
same,cell count,[20]; [28],9060
same,remaining NAD,[17],10 nM (inactive)
C[C@H](N)[C@H](O)c1ccc(O)c(O)c1,inhibition,[6],6.31%
same,score,[7],1.43
same,rescue above control,[8],4.59
same,cytochrome c release ratio,[9],0.9
same,inhibition of aggregation,[10],7.58%
same,glutamate uptake change,[11],12.7%
same,inclusion score,[12],2
same,aggregation suppression score,[13],1.14
same,parasite load remaining,[19],61.3% (inactive) and 64.5% (inactive) and 57.8% (inactive)
same,viability,[19],93.6% and 73.6% and 105%
same,inhibition,[1],-1.74% (inactive)
same,red/green cell ratio (normalised),[2],1.17 (inactive)
same,normalised cell number,[2]; [22],1.01
same,normalised cell number,[2]; [23],1.18
same,activity remaining,[3],102% (inactive)
same,fold change,[20]; stronger effect = lower value,0.912 (inactive) and 0.869 (inactive)
same,fold change,[20]; [26],1.02 and 0.57
same,cell count,[20]; [27],9300 and 11200
same,cell count,[20]; [28],10200 and 12900
same,z-score,[16]; [24],-0.729 (inactive)
same,z-score,[16]; [25],-1.14
same,remaining NAD,[17],10 nM (inactive)
same,luciferase signal,[4],16 AU (inactive)
CC(N)Cc1ccc(O)cc1 (configuration not stated),inhibition,[1],-0.0931% (inactive)
same,red/green cell ratio (normalised),[2],0.93 (inactive)
same,normalised cell number,[2]; [22],1.27
same,normalised cell number,[2]; [23],1.19
same,activity remaining,[3],111% (inactive)
same,remaining NAD,[17],10 nM (inactive)
O=C1C=C2C=C[C@@H]3C[C@@]2(O1)[C@H]1CCCCN31,parasite load remaining,[19],73.8% (inactive)
same,viability,[19],90.5%
same,inhibition,[1],6.02% (inactive)
same,red/green cell ratio (normalised),[2],0.9 (inactive)
same,normalised cell number,[2]; [22],1.21
same,normalised cell number,[2]; [23],1.09
same,activity remaining,[3],109% (inactive)
same,remaining NAD,[17],10 nM (inactive)
same,luciferase signal,[4],92 AU (inactive)
C[C@H]1CCCC(=O)CCC/C=C/c2cc(O)cc(O)c2C(=O)O1,inhibition,[1],15.7% (inactive)
same,red/green cell ratio (normalised),[2]; [21],1.02 (inactive)
same,normalised cell number,[2]; [22],1.02
same,normalised cell number,[2]; [23],1.04
same,activity remaining,[3],103% (inactive)
NC(N)=NOCC[C@H](N)C(=O)O,inhibition,[6],10.5%
same,score,[7],1.23
same,rescue above control,[8],-6.04
same,cytochrome c release ratio,[9],1.27
same,inhibition of aggregation,[10],85.9%
same,glutamate uptake change,[11],11.4%
same,inclusion score,[12],2
same,aggregation suppression score,[13],1.39
same,parasite load remaining,[19],114% (inactive) and 105% (inactive)
same,viability,[19],112% and 68.7%
same,inhibition,[1],12.8% (inactive)
same,red/green cell ratio (normalised),[2],1.04 (inactive)
same,normalised cell number,[2]; [22],0.91
same,normalised cell number,[2]; [23],0.95
same,activity remaining,[3],113% (inactive)
same,remaining activity,[15],106% (inactive) and 121% (inactive)
same,fold change,[20]; stronger effect = lower value,1.01 (inactive)
same,fold change,"[20]; stronger effect = lower value, cell number ratio, induced over uninduced",0.827 (inactive)
same,fold change,[20]; [26],1.39 and 1.69
same,cell count,[20]; [27],9120 and 8920
same,cell count,[20]; [28],8990 and 10800
same,luciferase signal,[4],84 AU (inactive)
same,z-score,[18],0.085 (inactive)
